From PubChem
Most compounds without a hit are left out; they make up all but 2.6% or so of the library.
Giardia kill – kills Giardia lamblia; Giardia lamblia trophozoite viability; activity change, % at 7.66 µM, hits read low; 340,000 compounds, 0.15% hits; in the data active means activity change below about -80%; inconclusive means between about -30% and that limit;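 further: parasites exposed to compound for two days anaerobically before the ATP read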
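Luminescent ATP signal served as the viability read-out, measured 15-30 min after adding ATP detection reagent to trophozoites that had been incubated with compounds for 48 hrs at 37 deg C anaerobically at 100 cells/well.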
ATXN viability – reduces viability in counter-screen for ATXN expression inhibitors; S2 cells (HEK-293 line with an ATXN2-luciferase reporter) viability, CellTiter-Fluor protease fluorescence, 24 h; Potency, µM (titrated, usually from 56.7 µM), usual class: cytotoxic; 400,000 compounds, 0.49% hits; AID 651635; further: nearly all actives have a fitted effect of over 40% in size
HepG2 tox – kills HepG2 cells in TGF-b inhibitor counter-screen | HepG2 CAGA-GFP viability, ATP luminescence, 18 h | Potency, µM (series often up to 46.1 µM), usual class: cytotoxic | 410,000 compounds, 0.76% hits | AID 588856
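CellTiter-Glo luminescence gave cytotoxicity after 18 hours at 37 degrees C. The cells were HepG2 CAGA-GFP in 1% FBS DMEM, stimulated with 500 pg/mL TGF-beta after compound addition. %Activity was normalised to no-cell wells (complete cell-killing) and DMSO (no toxicity), and curves were fitted and classified.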
uPA surface inh – blocks generation of uPA at the cell surface. cell surface uPA generation assay, qHTS. Potency, µM (series often up to 38.3 µM), hits mostly inhibitors. 330,000 compounds, 0.31% hits; active means well fitted inhibition curve with a large enough effect; inconclusive means small, poorly fitted or top-dose-only effect; inactive means no such curve, though single readings can be large or run the other way; tested in mouse RAW 264.7 cells; further: nearly all actives have a fitted effect of over 55% in size
TGFb inhibitor – TGF-b pathway inhibition | Potency, µM (series often up to 46.1 µM), most hits filed as inhibitors | HepG2 CAGA-GFP TGF-b/SMAD3 reporter, GFP fluorescence, 18 h; TGF-beta stimulated, 500 pg/mL final | 410,000 compounds, 1.2% hits; further: nearly all actives have a fitted effect of over 65% in size
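HEPG2 CAGA-GFP, 1000 cells/well; 2 h settle, 37 C; cpd via pin tool; TGF-b 500 pg/mL final; 18 h, 37 C; GFP imaging ex488/em500-530; %Activity normalised to -TGF-b and +DMSO controls; CRC fit, curve class.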
ATXN2 expr inh – reduces ATXN2 reporter expression in HEK-293 cells; HEK-293 ATXN2-luciferase reporter, luminescence, 24 h; 360,000 compounds, 0.72% hits; Potency, µM (titrated, usually from 57 µM), actives largely listed as inhibitors; further: nearly all actives have a fitted effect of over 55% in size
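qHTS (up to 57 uM final) was run with 24 h compound exposure of reporter cells at 37 °C. Each well was multiplexed: SteadyGlo luminescence measured ATXN2-luciferase expression after a fluorogenic Gly-Phe-AFC viability readout (25 uM final).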
Numbers stand for hits. Unless noted, the call rests on the fitted dose curve; in most records, active means well fitted curve in the direction sought with a large enough effect; inconclusive means small, poorly fitted or top-dose-only effect, or another doubt; inactive means no such curve, though single readings can be large; an effect the other way counts as inactive or inconclusive.

What do the screens show for `COc1cccc(-c2ccnc(-n3ncc(C(=O)NCc4cccnc4)c3C3CC3)n2)c1`?
ATXN viability: inactive

How did Cc1ccc2nc3n(c(=O)c2c1)-c1cc2ccccc2cc1C(=O)NC3Cc1ccc(O)cc1 (stereo not given) do in these assays?
ATXN viability: inconclusive; HepG2 tox: inactive; TGFb inhibitor: inconclusive; ATXN2 expr inh: inconclusive

What do the screens show for `CN(C)CCCN1C(=O)c2cccc3cccc(c23)C1=O`?
Giardia kill: inactive; ATXN viability: inactive; HepG2 tox: inactive; uPA surface inh: inactive; TGFb inhibitor: inactive; ATXN2 expr inh: inconclusive

How did Cc1ccc(CSc2nc3cccnc3n2Cc2ccc(C(=O)NCc3ccco3)cc2)cc1 do in these assays?
HepG2 tox: inactive; TGFb inhibitor: inactive

Results for COC(=O)c1c(OCc2ccccc2)cc(=O)n2c1CCN(Cc1cccc(C)n1)CC2 ?
ATXN viability: inactive

Results for CC(C)[C@H]1c2ccc(F)cc2CC[C@@]1(CCN(C)CCCc1nc2ccccc2[nH]1)OC(=O)C1CC1 ?
HepG2 tox: inactive; TGFb inhibitor: 11.2µM

How did CCOC(=O)c1c(C)[nH]c(CCC(=O)NCc2ccc(F)cc2)c1C do in these assays?
HepG2 tox: inactive; TGFb inhibitor: inactive

What do the screens show for `CCc1ccc(NC(=O)Nc2ccon2)cc1`?
Giardia kill: inactive; ATXN viability: inactive; HepG2 tox: inactive; uPA surface inh: inconclusive; TGFb inhibitor: inactive; ATXN2 expr inh: inactive

How did O=C(NCCc1nnc2n1CCN(Cc1ccc(F)cc1)CC2)c1ccco1 do in these assays?
ATXN viability: inactive

How did CN1OC[C@@H]2CN[C@H](c3ccc(-c4cc5ccccc5o4)cc3)C[C@@H]21 do in these assays?
ATXN viability: inactive; HepG2 tox: inactive; TGFb inhibitor: inactive; ATXN2 expr inh: 0.2µM

How did COc1ccc(C(=O)C[n+]2cc(Br)cc3ccccc32)cc1 do in these assays?
HepG2 tox: inactive; TGFb inhibitor: inconclusive

How did COc1ccc(/C=C2\SC(=S)N(CCC(=O)N3CCOCC3)C2=O)cc1 do in these assays?
Giardia kill: inactive; ATXN viability: 0.2µM; HepG2 tox: inactive; uPA surface inh: inactive; TGFb inhibitor: inactive; ATXN2 expr inh: inactive

Results for COC(=O)c1ccccc1-c1cc(C)cc2c1OC(CNC(=O)c1cnc(C)cn1)C2 (stereo not given) ?
ATXN viability: inactive

How did NC(=O)c1cccc(Nc2nc(C(N)CCc3ccccc3)cs2)n1 (stereo not given) do in these assays?
ATXN viability: inactive; HepG2 tox: inactive; TGFb inhibitor: inactive; ATXN2 expr inh: inactive

What do the screens show for `CCOc1ccc(-c2n[nH]c(C)c2Oc2ccc(OC)cc2)c(O)c1`?
Giardia kill: inactive; ATXN viability: inactive; HepG2 tox: 12.6µM; uPA surface inh: inactive; TGFb inhibitor: inconclusive; ATXN2 expr inh: inactive

How did CN(C)c1ccc(/C=C/c2cc(/C=C/c3ccc(N(C)C)cc3)c3ccccc3n2)cc1 do in these assays?
HepG2 tox: inactive; TGFb inhibitor: inactive

How did CCOC(=O)N(C(=O)c1ccccc1)c1ccccc1 do in these assays?
HepG2 tox: inactive; TGFb inhibitor: inconclusive

How did COC(=O)C[C@@H]1C[C@H]2c3cc(NC(=O)C4CCC4)ccc3O[C@H]2[C@@H](CO)O1 do in these assays?
ATXN viability: inactive; HepG2 tox: inactive; TGFb inhibitor: inactive; ATXN2 expr inh: inactive

How did COc1cc(C)c(C(=O)CC(=O)c2c(C)cc(OC)cc2C)c(C)c1 do in these assays?
Giardia kill: inactive; ATXN viability: inactive; HepG2 tox: inactive; uPA surface inh: inactive; TGFb inhibitor: inactive; ATXN2 expr inh: 25µM

What do the screens show for `Cc1nnc(SCC(=O)N2CCCC2)n1-c1ccc(F)cc1`?
Giardia kill: inactive; ATXN viability: inactive; HepG2 tox: 4.5µM; uPA surface inh: inactive; TGFb inhibitor: inactive; ATXN2 expr inh: inactive

How did CCN(CC)c1ccc(C(=C2C=CC(=[N+](CC)CC)C=C2)c2ccccc2)cc1 do in these assays?
Giardia kill: inactive; ATXN viability: 0.891µM; HepG2 tox: 1.78µM; uPA surface inh: inactive; TGFb inhibitor: inconclusive; ATXN2 expr inh: 0.355µM

How did CCc1ccccc1N1CC(c2nc3ccccc3n2CCOc2ccc(Cl)c(C)c2)CC1=O (stereo not given) do in these assays?
ATXN viability: inconclusive; HepG2 tox: 10µM; TGFb inhibitor: 11.2µM; ATXN2 expr inh: inconclusive

How did Cc1cccc(N2CCN(C(=S)Nc3ccc4nc(N5CCN(C)CC5)cc(C)c4c3)CC2)c1C do in these assays?
Giardia kill: -82; ATXN viability: inconclusive; HepG2 tox: inactive; uPA surface inh: inactive; TGFb inhibitor: inactive

What do the screens show for `COc1cc2cc(/C=C/C(=O)c3ccco3)c(Cl)nc2cc1OC`?
Giardia kill: inactive; ATXN viability: inactive; HepG2 tox: 12.6µM; uPA surface inh: inactive; TGFb inhibitor: inconclusive; ATXN2 expr inh: inactive

What do the screens show for `O=[N+]([O-])c1ccc2c(c1N1CCCCC1)=NC1(CCCCC1)[N+]=2[O-]`?
Giardia kill: inactive; ATXN viability: inconclusive; HepG2 tox: inactive; uPA surface inh: inactive; TGFb inhibitor: inactive; ATXN2 expr inh: inactive

How did Cc1ncc2c(c1CNC(=O)c1ccc3c(c1)OCO3)CCN(C(=O)c1csc3c1CCCC3)C2 do in these assays?
ATXN viability: inactive

What do the screens show for `Cc1ccc(SCC(=O)OCC(=O)NC2(C#N)CCCCC2)cc1`?
Giardia kill: inactive; ATXN viability: inactive; HepG2 tox: inactive; uPA surface inh: inactive; TGFb inhibitor: inactive; ATXN2 expr inh: inactive

What do the screens show for `O=C1C(Cl)=C(N2CCCCC2)C(=O)C(Cl)=C1c1cnc(N2CCCCC2)s1`?
Giardia kill: inactive; ATXN viability: inconclusive; HepG2 tox: inactive; uPA surface inh: inactive; TGFb inhibitor: inactive; ATXN2 expr inh: inconclusive

Results for O=C(Nc1ccccn1)c1cc2ccccc2o1 ?
Giardia kill: inconclusive; ATXN viability: inactive; HepG2 tox: 7.94µM; uPA surface inh: inconclusive; TGFb inhibitor: inactive; ATXN2 expr inh: 15.8µM

Results for N#C/C(=C\c1ccccc1C(F)(F)F)C(=O)Nc1ccccc1 ?
Giardia kill: inactive; ATXN viability: inactive; HepG2 tox: inactive; uPA surface inh: inactive; TGFb inhibitor: inactive; ATXN2 expr inh: inactive

Results for CCc1ccc2[nH]c(=O)c(CN(Cc3ccco3)Cc3nnnn3Cc3ccco3)cc2c1 ?
Giardia kill: inactive; HepG2 tox: inactive; TGFb inhibitor: inactive

How did COc1cc(/C=C2/C(=O)CNC2=O)ccc1O do in these assays?
Giardia kill: inactive; ATXN viability: inactive; HepG2 tox: inactive; uPA surface inh: inactive; TGFb inhibitor: inactive; ATXN2 expr inh: inactive

What do the screens show for `COc1ccc(OC)c(NC(=O)CSc2nnnn2-c2ccc3c(c2)OCO3)c1`?
Giardia kill: inactive; ATXN viability: inactive; HepG2 tox: inactive; uPA surface inh: inconclusive; TGFb inhibitor: inactive; ATXN2 expr inh: 8.9µM

What do the screens show for `COc1ccc(CNC(=O)Nc2nc(C(N)Cc3ccc(C(F)(F)F)cc3)cs2)cc1` (stereo not given)?
ATXN viability: inactive; HepG2 tox: inactive; TGFb inhibitor: 15.8µM; ATXN2 expr inh: inconclusive

How did C=C1CCN(C(CC(C)C)C(=O)NCCCc2ccccc2)S(=O)(=O)c2ccccc21 (stereo not given) do in these assays?
Giardia kill: inactive; HepG2 tox: inactive; TGFb inhibitor: 11µM
